Data reported in PubChem BioAssay AID2391 (Southern Research Specialized Biocontainment Screening …, 2010).
In all, about 310,000 compounds went through this assay and about 410 (0.13%) were called active. Not shown: some 2% with an inconclusive outcome. How the calls were made is not given here. A selection follows. Results with a measured potency or affinity are listed apart.

Test: RSV antiviral activity via CPE protection, HEp-2 cells, primary 10 µM value included (AID 2391)
Conditions: RSV-induced CPE inhibition, at 10 µM, stronger effect = higher value

CPE inhibition, inactive:
CCCCCCSc1cccc(-c2nc3ccc(Cl)cn3c2NCc2ccccc2)c1 -1.21%
O=C(CCSc1nnc2scc(-c3ccccc3)n12)Nc1nc(-c2ccccc2)ns1 9.19%
CCN(c1ccccc1)S(=O)(=O)c1cccc(C(=O)NCC(c2cccs2)N(C)C)c1 (stereo not given) -0.95%
CCOC(=O)C1=C(C)N=c2s/c(=C\c3ccc(OCC(=O)O)cc3)c(=O)n2C1c1ccc(Cl)cc1 (stereo not given) 18.1%
CCOC(=O)C1=C(C)N=c2s/c(=C\c3ccc(OCC(=O)O)c(OC)c3)c(=O)n2C1c1ccc(OC)cc1 (stereo not given) 2.77%
CC1CC(C)CN(S(=O)(=O)c2ccc(C(=O)OCC(=O)NCCN3C(=O)CSC3=O)cc2)C1 (stereo not given) 0.02%
Cc1nnc(SCC(=O)N(C2CCCCC2)C2CCS(=O)(=O)C2)n1N (stereo not given) -1.53%
O=C(CSc1nc2ccccc2o1)N1CCCC1 -0.37%
COC(=O)C1=C(C)N(CC2CC2)C(=O)N[C@H]1c1ccc(Br)cc1 27%
COC(=O)C1=C(C)N(Cc2ccco2)C(=O)N[C@@H]1c1ccccc1 2.19%
CCN1C(=O)N[C@@H](c2cccc(C(F)(F)F)c2)C(C(=O)OC)=C1C -0.08%
COC(=O)C1=C(C)N(Cc2ccco2)C(=O)N[C@@H]1c1ccc(Br)cc1 0.6%
COC(=O)C1=C(C)N(Cc2ccco2)C(=O)N[C@@H]1c1ccco1 0.83%
COC(=O)C1=C(C)N(Cc2ccco2)C(=O)N[C@@H]1c1cccc(C(F)(F)F)c1 4.06%
CCOCCOC(=O)C1=C(C)Nc2ccc(C)cc2S1 2.03%
CN(C(=O)COC(=O)c1cc(S(=O)(=O)N2CCOCC2)ccc1Cl)C1CCS(=O)(=O)C1 (stereo not given) -1.51%
CCn1nnnc1-c1ccc(OC)c(S(=O)(=O)Nc2ccc(C(=O)OC)cc2)c1 1.29%
Cc1ccc(CC(=O)NCC2CCCCC2)cc1 0.51%
Cc1ccsc1CNC1C2CC3CC(C2)CC1C3 (stereo not given) -1.39%
CC(C)c1ccc(/C=C(\NC(=O)c2ccccc2)C(=O)NCCN2CCOCC2)cc1 0.84%
Cc1ccc(C(=O)N/C(=C\c2ccc(Cl)cc2)C(=O)NCCN2CCOCC2)cc1 0.95%
CC(C)c1ccc(/C=C(\NC(=O)c2ccccc2)C(=O)NCCCN2CCOCC2)cc1 0.11%
Cc1ccc(C(=O)N/C(=C\c2ccc(Cl)cc2)C(=O)NCCCN2CCOCC2)cc1 2.02%
N#C/C(=C\c1ccc(OCc2ccc(C(=O)O)cc2)cc1)C(=O)NCc1ccccc1 1.49%
CCOc1ncccc1C(=O)N(C)CC(=O)Nc1ccccc1SC 1.11%
Clc1ccc(Sc2cc(Cl)c(-c3ccccc3)nn2)cc1 4.99%
O=C(C1=COCCO1)N1CCN(S(=O)(=O)c2cccc(F)c2)CC1 1.49%
Cc1cc2c(cc1S(=O)(=O)Nc1cccc(C)c1C)n(C)c(=O)c(=O)n2C -1.46%
CN(C)S(=O)(=O)c1cccc(NC(=O)COC(=O)CCC(=O)c2cccs2)c1 -1.26%
Cc1ccc(S(=O)(=O)NNC(=O)Nc2ccc(C)c(C)c2)c(C)c1 1.56%
COc1cccc(CN2C(=O)C3CCCN3c3ccc(S(=O)(=O)N4CCOCC4)cc32)c1 (stereo not given) 15.8%
COc1ccc(CCNC(=O)c2ccc([N+](=O)[O-])cc2)cc1 0.4%
COc1ccc(CCNC(=O)c2ccc(-c3ccc([N+](=O)[O-])cc3)o2)cc1OC 3.03%
COC(=O)c1ccccc1OC(=O)c1cc2ccccc2oc1=O -0.19%
Nc1nc(SCC(=O)c2ccc(F)cc2)n[nH]1 0.71%
O=C(CNc1cccc(C(F)(F)F)c1)N/N=C/c1ccccc1C(=O)O 1.07%
O=C(CNc1ccccc1)N/N=C/c1cn(-c2ccccc2)nc1-c1ccccc1 6.81%
CCOC(=O)N1CCN(C(=O)COc2ccc3c(c2)C(=O)CC(C)(C)O3)CC1 1.7%
Cc1ccc(N(C(=O)c2snc(C(N)=O)c2N)C(C(=O)NC2CCCC2)c2ccncc2)cc1 (stereo not given) 0.36%
COc1ccc(C(C(=O)NC2CCCC2)N(C(=O)c2snc(C(N)=O)c2N)c2ccccc2OC)cc1OC (stereo not given) 17.8%
COc1ccc(C(C(=O)NC2CCCC2)N(C(=O)c2snc(C(N)=O)c2N)C2CCCC2)cc1OC (stereo not given) 3.34%
COc1cc(C(C(=O)NC2CCCC2)N(C(=O)c2snc(C(N)=O)c2N)c2ccccc2)cc(OC)c1OC (stereo not given) 1.74%
Cc1ccc(C(CCN(Cc2ccccc2)C(=O)c2ccco2)c2ccco2)cc1 (stereo not given) 6.53%
Cc1cccc(CSc2nc3sc(C)c(C)c3c(=O)n2Cc2ccco2)c1 13.2%
O=C(CSc1nnc2ccccn12)Nc1ncc(Cl)cc1Cl 4.23%
COc1ccc(-n2c(SC(C)C(=O)Nc3ncc(Cl)cc3Cl)nc3ccccc32)cc1 (stereo not given) 15.9%
COCCn1c(SCC(=O)Nc2ccc(Cl)cn2)nc2ccccc21 -1.02%
Cc1cc(SCC(=O)Nc2ncc(Cl)cc2Cl)nc2ccccc12 5.54%
COc1ccc(-n2c(SCC(=O)Nc3ncc(Cl)cc3Cl)nc3ccccc32)cc1 18.7%
Cc1ccc(-n2c(SCC(=O)Nc3cccc(S(N)(=O)=O)c3)nc3ccccc32)cc1 1.64%
CC(=O)N[C@@H](Cc1ccc(O)cc1)CN1C(N)=NC[C@@H]1CC(C)C -0.28%
O=C(COc1cccc2c1CCNC2=O)Nc1cccc(C(F)(F)F)c1 1.19%
C/C(=N/OC(=O)C1CC12CCC2)c1ccc(Br)cc1 (stereo not given) 2.98%
CCOC(=O)C1CCN(C(=O)CC(C)S(=O)(=O)c2ccc3c(c2)NC(=O)CO3)CC1 (stereo not given) 7%
CCOc1ccc(S(=O)(=O)Nc2ccc(F)cc2)c(C)c1C 6.57%
Cc1cccc(C)c1OCc1cc(C(=O)N2CCN(C3CCCC3)CC2)no1 0.09%
O=C(Oc1ccc(-c2nnco2)cc1)N1CCCCC1 2.35%
OCCNc1c2ccccc2nc2c(F)c(F)c(F)c(F)c12 -1.66%
CCCNc1c(F)c(F)c2c(C)c3ccccc3nc2c1F -1.87%
CCOc1ccc(C2=C/C(=C/c3cccnc3)C(=O)O2)cc1 1.93%
COc1ccc(OC)c(CCNC(=O)CN2C(=O)CCSc3ccccc32)c1 -3.24%
Cc1ccc2[nH]c(-c3cccc(F)c3)cc(=O)c2c1 -0.29%
Cc1ccc2nc(-c3cccc(N)c3)[nH]c2c1 2.27%
Cc1cccc(-c2nc(CS(=O)CC(=O)NCCc3ccccc3)c(C)o2)c1 (stereo not given) 0.05%
COCc1[nH]nc2c1C1(C(=O)N(C)c3ccccc31)C(C#N)=C(N)O2 (stereo not given) 2.9%
O=C1c2ccccc2C(=O)N1CCc1csc(-c2ccc(F)cc2)n1 2.17%
O=C1c2ccccc2C(=O)N1CCc1csc(-c2ccccc2)n1 3.44%
CCSc1nc(O)cc(=O)n1-c1ccc(OC)cc1 -0.46%
CC(NC(=O)c1nn(C)c(=O)c2ccccc12)c1ccc(F)cc1 (stereo not given) 1.39%
O=C(/C=C/c1ccco1)Nc1sc2c(c1C(=O)O)CCC2 3.96%
O=C(/C=C/c1cccs1)Nc1sc2c(c1C(=O)O)CCCC2 16.6%
O=C(Nc1sc2c(c1C(=O)O)CCCCC2)c1ccccc1 2.56%
O=C(O)CCC(=O)Nc1sc2c(c1C(=O)NCc1ccccc1)CCCC2 1.43%
Cn1cnnc1Sc1cc(N2CCN(S(=O)(=O)c3ccccc3)CC2)ccc1[N+](=O)[O-] 2.72%
Cc1ccc(S(=O)(=O)N2CCN(c3ccc([N+](=O)[O-])c(Sc4nncn4C)c3)CC2)cc1 2%
Cc1ccc(C(=O)COC(=O)c2ccncc2)cc1[N+](=O)[O-] 1.18%
CCCCCCCN1C/C=C\C(c2ccc(OC)cc2)N(Cc2ccc(F)cc2)C(=O)[C@H]1Cc1ccccc1 (stereo not given in full) 0.33%
CCN(CC(=O)NCc1ccccn1)S(=O)(=O)c1cc(Cl)ccc1Cl -1.64%
Cc1ccc2[nH]c3c(=O)[nH]ncc3c2c1 -1.42%
CCNC(=O)C1CN(S(=O)(=O)c2ccccc2)CCN1S(=O)(=O)c1ccccc1 (stereo not given) -2.71%
CC(C)(C)NC(=O)C1CN(S(=O)(=O)c2ccccc2)CCN1S(=O)(=O)c1ccccc1 (stereo not given) 0.62%
CCCCn1c(N)c(N(CC(C)C)C(=O)c2c(CC)noc2C)c(=O)[nH]c1=O -1.37%
C/C(N)=C(/C#N)C(=O)COC(=O)c1ccccc1Oc1ccccc1 2.44%
C/C(N)=C(/C#N)C(=O)COC(=O)c1ccccc1O 1.5%
C/C(N)=C(/C#N)C(=O)COC(=O)c1cc2c(s1)CCC(C)C2 (stereo not given) 5.48%
Cc1cc(C(=O)COC(=O)c2ccc[nH]c2=O)c(C)n1-c1ccc(F)cc1 2.01%
C/C(N)=C(/C#N)C(=O)COC(=O)c1cccc2ccccc12 4.13%
CNC(=O)COC(=O)c1cc2c(s1)CCCC2 1.88%
Cc1cc(C(=O)OCC(N)=O)c(C)n1-c1ccccc1 -3.46%
C/C(N)=C(/C#N)C(=O)COC(=O)C(c1ccccc1)c1ccccc1 0.91%
